MITF primary: human MITF inhibition, primary screen; O75030; AlphaScreen MITF homodimerization, bead proximity signal; inhibition, % at 2.6 µM; actives 0.91% (n = 650,000); in the data active = inhibition above about 50%;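 also: 0% = vehicle wells with protein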
TEAD-YAP block: TEAD-YAP interaction inhibition; HEK-TIYL cells, TEAD-Gal4/YAP UAS-luciferase luminescence; inhibition, % at 9.12 µM; actives 1.4% (n = 640,000); AID 1259422; in the data active = inhibition above about 32%;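 also: 0% = median of test compound wells and 100% = reference inhibitor wells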
GPR151 ag: activators of human GPR151; Q8TDV0; activation, % at 11.2 µM; actives 1% (n = 650,000); PathHunter beta-arrestin GPR151 cells, luminescence; in the data active = activation above about 4.9%;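 also: 0% = median of compound wells and 100% = cells with positive control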
FBW7 act: human FBW7 E3 ligase activation, primary screen | Q969H0 | AlphaScreen FBW7–phospho-cyclin E peptide binding, activator screen | normalized activity (activation), % at 26.1 µM | actives 0.13% (n = 650,000); in the data active = normalized activity above about 1.9%;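 also: purified mutant Fbw7 with reduced substrate affinity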
An asterisk follows results filed as active. Hits are enriched below; roughly 3.4% of the tested compounds scored in any of these assays.

SMILES | MITF primary | TEAD-YAP block | GPR151 ag | FBW7 act
O=C(c1csc(-c2cc3ccccc3[nH]2)n1)N1CCc2ccccc21 | 1 | 40* | 0 | 0
COc1ccc(OC)c(C2C(C#N)=C(N)Oc3c2c(=O)[nH]c2ccccc32)c1 (configuration not stated) | 1 | -5 | 0 | 0
CCN(CC)C(=O)CSc1nc2n[nH]c(C)c2c(=N)n1-c1cccc(OC)c1 | 8 | 44* | 1 | 0
COCc1ccc(-c2ccc(OC3CCNCC3)cc2)cc1 | -5 | 38* | 0 | 0
CCCNc1nc(Nc2cc(OC)c(OC)c(OC)c2)nc2c1ncn2CCN1CCCC1=O | 12 | 9 | 2 | 0
O=C(CN1CCN(CC(=O)Nc2ccc(F)cc2)CC1)Nc1ccc(F)cc1 | 6 | 12 | 0 | 0
COc1cc(Nc2cc(C)nc(Nc3cccc(N(C)C)c3)n2)cc(OC)c1OC | -8 | 48* | 1 | 0
COc1ccccc1N1C(=O)c2ccc(NC(C)=O)cc2C1=O | 9 | 6 | 0 | 0
CC(=O)Nc1nc(-c2ccc3c(c2)CCN3C(C)=O)c(C)s1 | -12 | 53* | -1 | 1
COc1ccc(S(=O)(=O)N(C)CC(=O)N2CCCCCC2)cc1C | 7 | 3 | 0 | 0
Cc1cc(-c2ccc(NC(=O)[C@H]3COc4ccccc4O3)cc2)ccn1 | 23 | 75* | 0 | 0
c1nc2nc3c(c(Nc4ccc5c(c4)OCCO5)n2n1)CCC3 | -7 | 40* | 1 | 0
COc1cc(NC(=O)c2ccc([N+](=O)[O-])o2)ccc1NC(=O)c1ccccc1Cl | 15 | 8 | 2 | 1
O=C(CN1c2cccc3cccc(c23)S1(=O)=O)Nc1cccc2ccccc12 | -6 | -9 | -1 | 0
COc1cc(-c2cc(C(=O)Nc3cc(C)[nH]n3)c3ccccc3n2)cc(OC)c1OC | -5 | 33* | 0 | 0
O=C(N/N=C/c1cc(Cl)cc(Br)c1O)c1ccccc1O | 27 | 57* | 1 | 0
Fc1ccc(Nc2nc(NCc3ccco3)c3ccccc3n2)cc1 | 29 | 36* | 0 | 0
COc1ccc(-c2nc(Nc3ccc(NC(C)=O)cc3)c3ncn(-c4ccsc4)c3n2)cc1 | 7 | 43* | 0 | 0
Cc1ccc(/C=C2\CS/C(=C\c3ccc(C)o3)C2=O)o1 | 67* | -9 | 1 | -1
Cc1nn(-c2ccccc2)c(Cl)c1C(=O)Nc1ccc(C(=O)NCc2cccnc2)cc1 | 25 | 39* | -1 | 0
O=C(OCC(=O)C12CC3CC(CC(C3)C1)C2)c1cccc(S(=O)(=O)N2CCOCC2)c1 | 0 | -8 | 1 | 0
COc1ccc(NC(=O)C(Cc2c[nH]c3ccccc23)NC(=O)c2ccccc2)cc1 (configuration not stated) | 5 | 62* | 0 | 0
O=C(O)c1cccc(COc2cccc(Cl)c2)c1 | 10 | -37 | -13 | 0
Oc1ccc2ccccc2c1/C=N/c1ccccn1 | 1 | 1 | 0 | 0
O=C(NCCOc1ccccc1)c1cccc(Nc2ccc(-n3ccnc3)cc2)n1 | 11 | 61* | 2 | 0
SMILES | MITF primary | TEAD-YAP block | GPR151 ag | FBW7 act
CC(C)[C@@H](CO)Nc1ccc2ncc(-c3ccc(N)cc3)n2n1 | 9 | 31 | -1 | 17*
COc1ccc(OC)c(-n2c(C)cc(/C=C3/C(=N)N4C=C(C)SC4=NC3=O)c2C)c1 | 7 | 47* | 1 | 0
Cc1cc(C)n(-c2ccc(C(=O)OCC(=O)c3ccccc3)cc2)n1 | 0 | 2 | 1 | 0
CC(C)CN(C(=O)CCl)C1CCS(=O)(=O)C1 (configuration not stated) | 7 | 66* | -1 | 0
O=c1c(CN2CCCCC2)coc2ccc(Cl)cc12 | 2 | -7 | -1 | 0
COc1cccc(C2(O)CSC3=C(C#N)C(c4cccc(F)c4)CC(=O)N32)c1 (configuration not stated) | -23 | 48* | 0 | -1
COc1ccccc1NC(=O)Cn1c(C)cc(=O)c2cccc(OC)c21 | -10 | 37* | 0 | 0
CCOc1ccccc1NC(=O)c1cc(S(=O)(=O)NCCC2=CCCCC2)ccc1F | 9 | 2 | 1 | 0
COc1ccc(C2CC(c3cccs3)=NN2C(=O)CSc2nnc(CNC(=O)COc3ccccc3)n2-c2ccccc2OC)cc1 (configuration not stated) | 3 | 32* | 1 | 0
CCOc1ccc(C2C(C#N)=C(N)N(c3ccc(C)cc3)C3=C2C(=O)CCC3)cc1 (configuration not stated) | -9 | 57* | 0 | 0
CN1CCN(CCOCCOc2ccccc2Br)CC1 | 30 | -1 | -1 | 0
COc1ccc(N2Cc3ccc(C(=O)N/N=C/c4ccco4)cc3C2)cc1 | 23 | -21 | 0 | 1
COc1ccc2nc3c(cc2c1)c(N)nn3C(=O)c1cc(OC)c(OC)c(OC)c1 | 0 | 62* | 0 | 0
